An excerpt weighted towards active compounds, which were near 21% of everything screened.
Pf growth 96h: P. falciparum growth inhibition at 96 hour, primary screen for plastid delayed-death inhibitors; Potency, µM (titrated, usually from 28.7 µM), without a hit: top-dose activity change, negative = inhibition, most hits filed as inhibitors; P. falciparum luciferase reporter growth, 96 h; actives 6.9% (n = 320,000); AID 504834; also: potency is read from the fitted curve at half-maximal effect; % is scaled to controls: 0 for no effect and ±100 for the full control effect
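Cell-based qHTS: luciferase-tagged P. falciparum in erythrocytes (2% hematocrit, 0.05% parasitemia final) incubated with compounds for 96 hours, 37 C, 5% CO2; luciferase detection reagent then added and luminescence measured.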
Pf growth 48h: inhibits P. falciparum growth in the first generation, 48 h; P. falciparum luciferase growth in erythrocytes, 48 h; Potency, µM (doses to about 28.7 µM), inactives show top-dose activity change, negative = inhibition, most hits filed as inhibitors; actives 5.9% (n = 310,000); AID 504832; also: potency is read from the fitted curve at half-maximal effect; % is scaled to controls: 0 for no effect and ±100 for the full control effect
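Luminescence readout; reporter = integrated firefly luciferase in P. falciparum. RBC culture at 2% hematocrit, 0.1% parasitemia final, 37 C/5% CO2; decreased signal taken as growth inhibition.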
Shiga inhibitor: blocks Shiga toxin action in Vero cells. Vero cells, Shiga toxin protein synthesis inhibition reporter. inhibition, % at 38.7 µM. actives 9.2% (n = 290,000). AID 2315; in the data active = inhibition mostly above about 28%, no sharp cut-off; inactive = mostly below about 43%; also: 0% is about no effect
FBPA Giardia inh: blocks Giardia fructose-bisphosphate aldolase activity. purified Giardia FBPA. Potency, µM (highest dose often 59.6 µM), without a hit: top-dose activity, negative = inhibition, actives largely listed as inhibitors. actives 0.71% (n = 290,000). AID 2451; also: potency is read from the fitted curve at half-maximal effect; % is scaled to controls: 0 for no effect and ±100 for the full control effect; nearly all actives have a fitted effect of over 55% in size
Target sequence (A8B2U2 whole entry, looked up): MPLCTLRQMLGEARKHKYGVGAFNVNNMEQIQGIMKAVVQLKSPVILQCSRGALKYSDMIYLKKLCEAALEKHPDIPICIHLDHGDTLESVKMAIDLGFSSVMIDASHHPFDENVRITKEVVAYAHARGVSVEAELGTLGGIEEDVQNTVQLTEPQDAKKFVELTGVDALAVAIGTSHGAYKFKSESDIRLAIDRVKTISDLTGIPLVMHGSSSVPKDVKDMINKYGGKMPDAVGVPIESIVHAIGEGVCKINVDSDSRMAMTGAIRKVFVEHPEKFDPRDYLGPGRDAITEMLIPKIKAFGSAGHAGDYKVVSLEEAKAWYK
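Giardia FBPA (40 nM reagent) was preincubated 10 min at RT with compound (up to 57.5 uM final), then substrate plus GAPDH/TPI/NAD/arsenate coupling system with diaphorase/resazurin was added; resorufin fluorescence (525/598 nm) was read after 20 min.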
CHX counter: counter-screen hit for Shiga toxin inhibitors, cycloheximide. actives 12% (n = 300,000). max response, %. cell reporter, cycloheximide protein synthesis inhibition counterscreen; in the data active = max response mostly above about 13%, no sharp cut-off; inactive = mostly below about 14%; also: read at 38.3 µM for the half of the compounds with a filed dose; 0% is about no effect
NS1 inh: influenza NS1 inhibition. Potency, µM (top dose mostly 46.1 µM), inactives show at the highest dose activity, positive = more growth. actives 0.4% (n = 270,000). AID 2326; calls by dose curve; also: potency is read from the fitted curve at half-maximal effect; actives are rising curves; nearly all actives have a fitted effect of over 50% in size
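S. cerevisiae expressing influenza A NS1, grown in glucose, washed, then diluted 1:100 into pH 6.0 -URA galactose medium with 23 nl compound. Growth recovery read as OD600; NS1-free strain serves as control.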
Starred values were filed as active, the others as inactive; u = inconclusive; x = no result given; [ ] = dose if it differs, or a comment. Unless noted, calls follow the shape of the dose curve; as a rule, active = well fitted curve in the direction sought with a large enough effect; inconclusive = small, poorly fitted or top-dose-only effect, or another doubt; inactive = no such curve, though single readings can be large; an effect the other way counts as inactive or inconclusive.

SMILES	Pf growth 96h	Pf growth 48h	Shiga inhibitor	FBPA Giardia inh	CHX counter	NS1 inh
CC(=O)Nc1nc2ccccc2n1Cc1ccccc1Cl	u	3.29µM*	-3.1	-11.9%	-0.5	-3.6%
Cc1ccc(NC(=O)C2CC(O)CN2C(=O)OCc2ccccc2)c(C)c1 (stereo unspecified)	u	31.2%	9.4	3.1%	-4.7	4.0%
CC(=O)N(Cc1cc2cc(C)ccc2[nH]c1=O)c1cccc(C)c1C	9.28µM*	0.1%	x	4.3%	-4.5	10.9%
COc1ccccc1C(O)P(=O)(OCC(C)C)c1ccc(N(C)C)cc1 (stereo unspecified)	-24.9%	u	-15.4	6.1%	-3.7	5.6%
Cc1ccc(-c2csc(N3CCN(c4cc5c(cc4Cl)nc(C)n5CCN4CCCCC4)CC3)n2)cc1	2.08µM*	u	1.9	-8.2%	-1.2	-11.1%
CC1CCCC(C)N1C(=O)CN1C(=O)NC2(CCOc3ccccc32)C1=O (stereo unspecified)	-2.6%	-2.0%	x	x	x	x
COC(=O)[C@@]1(Cc2ccc(OC)cc2)[C@H]2c3cc(C(=O)N4CCCC4)n(Cc4ccc(C)o4)c3C[C@H]2CN1C(=O)c1ccccc1	2.08µM*	u	-8.6	-4.4%	-3.5	u
COc1ccc(-c2noc(CNS(=O)(=O)c3ccc(NC(C)=O)cc3)n2)cc1OC	u	17.8%	-5.6	x	10.5	4.6%
Cc1ccccc1Oc1ccc(Oc2ccccc2C)nn1	-24.9%	u	116.4*	4.9%	30.7*	-6.6%
OCc1cn(-c2ccccc2)nc1-c1ccc2c(c1)OCCO2	84.1%	195.4%	101.1*	2.0%	45.0*	-58.7%
CCCc1cc(C(=O)NCc2ccco2)no1	13.1µM*	x	71.5*	-2.4%	15.3*	-16.0%
CC(=O)[C@H]1CC[C@H]2[C@@H]3CCC4=CC(=O)CC[C@]4(C)[C@H]3CC[C@]12C	10.4µM*	u	-12.6	6.9%	-3.2	-25.1%
CCOc1ccccc1NC(=O)[C@@H](NC(=O)c1cccc(S(=O)(=O)N2CCOCC2)c1)C(C)C	u	13.1µM*	26.6	-0.3%	2.2	5.9%
CC(C)OP(=O)(c1ccc(N(C)C)cc1)C(O)c1cccnc1 (stereo unspecified)	u	-21.4%	25.6	-1.2%	-0.8	-0.7%
Cc1cc(/C=C(\C#N)C(=O)NCc2cccs2)c(C)n1-c1ccccc1F	111.4%	25.1%	80.0*	3.2%	52.1*	5.2%
COC(=O)[C@@]1(Cc2ccccc2)[C@H]2c3cc(C(=O)N4CCCC4)n(CCSCCO)c3C[C@H]2CN1C(=O)c1ccccc1	2.33µM*	1.65µM*	-14.2	-10.8%	-3.5	-26.7%
COc1ccccc1OCCC(=O)OCCN1C(=O)c2ccccc2C1=O	3.7%[5.75 µM]	x	-4.4	-1.0%	-4.2	-22.0%
O=C(CCn1c(=O)oc2ccc(Cl)cc21)NCCCN1CCOCC1	u	14.2%	4.4	x	-4.8	-1.0%
COC(=O)[C@H](COC(C)(C)C)NC(=O)O[C@@H]1Cc2cc(Br)ccc2O[C@H]1c1cccc(OC)c1	x	x	x	0.6%	x	x
C=C1CCC(=O)C(C)CCC2C1CC2(C)C (stereo unspecified)	x	x	x	4.3%	x	x
O=C(c1ccc2c3c(cccc13)CC2)C1CCCN(Cc2ccc(OCCO)cc2)C1 (stereo unspecified)	4.3%	6.57µM*	1.5	1.5%	1.7	0.3%
Cc1ccnc(NC(=O)c2ccc(C(=O)c3ccccc3)cc2)c1	-26.1%	10.6%	x	x	x	x
Cc1ccccc1Cn1c(-c2ccc(=O)[nH]c2)nc2ccccc21	7.38µM*	11.7µM*	-4.8	-11.4%	-5.8	11.5%
O=C1CCc2cc(S(=O)(=O)Nc3ccccc3F)ccc2N1	-2.1%	6.9%	x	x	x	x
CC(=O)Nc1nc2ccccc2n1Cc1ccccc1C	34.0%	7.38µM*	-4.7	-16.1%	1.0	-55.5%
SMILES	Pf growth 96h	Pf growth 48h	Shiga inhibitor	FBPA Giardia inh	CHX counter	NS1 inh
CCc1cccc(NC(=O)Cn2c3[n+](c4ccc(C(F)(F)F)cc42)CCCCC3)c1	1.04µM*	4.65µM*	-4.9	14.2%	-3.3	8.4%
Oc1c(C=NCc2ccc(F)cc2)[nH]c2ccc(Br)c(Cl)c12	x	2.62µM*	-7.3	u	-2.4	-61.8%
CC(=O)Oc1ccc(C)cc1-n1nc2ccccc2n1	-10.7%	205.2%	130.9*	0.2%	60.5*	-20.6%
COc1cccc(-c2nc(-c3ccc(NC(=O)c4cccnc4)cc3)no2)c1	11.7µM*	u	-12.0	-4.4%	-3.0	-8.8%
Cc1cc(C(=O)N/N=C/c2ccccc2)c(C)o1	107.1%	85.7%	68.1*	0.8%	58.3*	-7.1%
COc1ccc(NC(=S)NCc2ccccc2)c(OC)c1	u	u	-9.1	4.2%	-1.3	1.2%
CCOc1ccc(OCC(O)CN2CCc3ccccc3C2)cc1 (stereo unspecified)	-1.7%	x	-6.3	-8.0%	-3.1	-0.1%
Cc1nc2ccc(C(=O)N3CCN(Cc4ccccc4)CC3)cc2[nH]1	1.1%	29.8%	-13.2	x	9.8	-2.4%
O=C(Nc1ncc(Cc2cccc(Cl)c2)s1)C1CCCO1 (stereo unspecified)	100.9%	110.8%	115.8*	x	69.1*	-4.4%
O=P1(Oc2ccccc2)CC=CC(COCc2ccccc2)O1 (stereo unspecified)	x	x	3.3	2.3%	16.9	x
CCc1cc(Cn2nc(-c3ccccc3)cc2C(=O)NCc2cccs2)on1	5.86µM*	14.7µM*	x	x	x	x
Cn1c(=O)oc2cc(S(=O)(=O)N3CCC(C(=O)NCc4cccs4)CC3)ccc21	u	x	-6.9	0.0%	-3.7	4.5%
Cc1csc(NC(=O)c2ccccc2)n1	u	215.5%	x	-12.5%	42.9*	-8.7%
Cc1nnc(NC(=O)CCC(=O)NCc2cccs2)s1	6.8%	69.0%	-7.2	5.4%	6.0	11.5%
Cc1cc(-c2nnc(SCC(=O)Nc3ccc(C)c(C)c3)n2N)n[nH]1	u	-17.2%	-2.2	x	-1.9	-7.2%
CNc1nc(SCC(=O)Nc2ccccc2)nc(N2CCOCC2)n1	102.3%	15.5%	-3.9	x	7.8	5.0%
O=C(NC(=S)Nc1ccc2c(c1)OCCO2)c1ccc(F)cc1Cl	2.1%	68.8%	33.8*	2.0%	28.3*	23.0%
O=C(Cc1ccccc1)N/N=C/c1ccc(OC(=O)/C=C\c2ccco2)cc1	-20.4%	7.5%	49.0*	-0.3%	28.5*	0.2%
COc1cccc(-n2c(SCC(=O)NCCC3=CCCCC3)nc3n[nH]c(C)c3c2=N)c1	u	9.28µM*	-14.3	-0.2%	0.6	0.0%
Nc1nc(N)c(CCCCc2ccccc2)c(N)n1	x	x	x	x	x	-8.3%
CC(Sc1nc2c(cc1C#N)CCCCC2)C(=O)O (stereo unspecified)	26.0%	7.8%	5.8	19.2%	-2.4	3.9%
CC1(C)[C@@H](O)CC[C@]2(C)C3C(O)C=C4[C@H]5C[C@@](C)(C(=O)O)CC[C@]5(C)CC[C@]4(C)[C@]3(C)CC[C@@H]12 (stereo partly specified)	4.6%	43.6%	-3.0	20.2%	-4.5	-77.5%
O=C(COC(=O)c1ccccc1F)NC(=O)NC1CCCC1	58.3%	14.7%	x	x	x	x
COc1ccc(N(CC(=O)N2CCN(c3cc(C)ccc3C)CC2)S(=O)(=O)c2c(C)noc2C)cc1	13.1µM*	9.28µM*	1.2	x	1.6	1.3%
Cc1ccc([C@@H](O)c2cnc(C)n2Cc2ccccc2)cc1	x	x	x	x	x	-3.1%
CC1CCC(C(C)C)C(OCC(O)C[N+]2(C)CCCCC2)C1 (stereo unspecified)	91.6%	u	4.1	-4.6%	0.1	-0.1%
COc1ccc(C(=O)/C=C(\C)NCc2ccc3c(c2)OCO3)cc1	10.9%	4.6%	5.2	x	14.2	3.3%

Screens from PubChem.
